# In PMC7862700, “An all-to-all approach to the identification of sequence-specific readers for epigenetic DNA modifications on cytosine”:
# Tests used:
# Test in all cases: DAPPL (digital affinity profiling via proximity ligation, sequencing); 10 mM Tris-HCl pH 7.5, 50 mM NaCl, 1 mM DTT, 4% glycerol, room temperature, 30 min; GST-TFs on glutathione beads, 16-mer random dsDNA library, 0.1% formaldehyde crosslink after washing; high values mean tight binding
# Conditions in all cases: protein: recombinant; tags: N-terminal GST; dsDNA, one strand shown
# FLI1 = biological target: T1, FLI1 (Homo sapiens, UniProt Q01543 1-452)
# T1 sequence: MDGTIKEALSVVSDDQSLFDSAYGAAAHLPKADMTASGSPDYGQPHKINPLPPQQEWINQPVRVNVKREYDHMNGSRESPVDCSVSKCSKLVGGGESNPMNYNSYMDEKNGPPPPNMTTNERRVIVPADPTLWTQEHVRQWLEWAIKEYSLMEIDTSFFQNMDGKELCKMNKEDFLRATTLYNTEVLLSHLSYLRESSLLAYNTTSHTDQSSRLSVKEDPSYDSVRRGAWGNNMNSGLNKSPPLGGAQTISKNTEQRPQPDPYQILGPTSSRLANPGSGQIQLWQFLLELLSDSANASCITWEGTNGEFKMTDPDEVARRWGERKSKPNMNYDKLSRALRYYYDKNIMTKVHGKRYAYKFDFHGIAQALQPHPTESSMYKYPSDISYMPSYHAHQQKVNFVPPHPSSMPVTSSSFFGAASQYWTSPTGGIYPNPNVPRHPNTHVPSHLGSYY
# Outline: (§1)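 The binding signal reported is, for every hexamer, its read frequency for a factor over its read frequency for the tag-only sample. Reads came from pools of yeast-expressed, GST-fused human transcription factors on glutathione beads, barcoded with DNA and mixed with that sample, which were incubated with 200 nmole of a random double-stranded 16-mer DNA library in Tris/NaCl/DTT/glycerol buffer at room temperature for 30 min. After washing, the pools were crosslinked with 0.1% formaldehyde, proximity-ligated with BsaI/T4 ligase for 1 h at 37 °C, PCR-amplified and sequenced on an Illumina NextSeq500.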
# ELK1 = biological target: T2, ELK1 (Homo sapiens, UniProt P19419 1-428)
# T2 sequence: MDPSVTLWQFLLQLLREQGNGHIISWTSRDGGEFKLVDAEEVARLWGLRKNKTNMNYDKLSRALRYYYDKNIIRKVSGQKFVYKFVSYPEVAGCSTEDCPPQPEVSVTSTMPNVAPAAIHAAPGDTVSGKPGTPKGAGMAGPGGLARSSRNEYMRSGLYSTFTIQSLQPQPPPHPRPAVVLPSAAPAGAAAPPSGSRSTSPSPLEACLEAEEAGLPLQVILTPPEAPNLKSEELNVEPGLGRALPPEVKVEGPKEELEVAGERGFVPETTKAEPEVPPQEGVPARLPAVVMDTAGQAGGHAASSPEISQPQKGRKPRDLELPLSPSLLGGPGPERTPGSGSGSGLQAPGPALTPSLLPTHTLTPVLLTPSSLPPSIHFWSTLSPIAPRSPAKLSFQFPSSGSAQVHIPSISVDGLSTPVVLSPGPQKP
# Outline: as §1
# GABPA = biological target: T3, GABPA (Homo sapiens, UniProt Q06546 1-454)
# T3 sequence: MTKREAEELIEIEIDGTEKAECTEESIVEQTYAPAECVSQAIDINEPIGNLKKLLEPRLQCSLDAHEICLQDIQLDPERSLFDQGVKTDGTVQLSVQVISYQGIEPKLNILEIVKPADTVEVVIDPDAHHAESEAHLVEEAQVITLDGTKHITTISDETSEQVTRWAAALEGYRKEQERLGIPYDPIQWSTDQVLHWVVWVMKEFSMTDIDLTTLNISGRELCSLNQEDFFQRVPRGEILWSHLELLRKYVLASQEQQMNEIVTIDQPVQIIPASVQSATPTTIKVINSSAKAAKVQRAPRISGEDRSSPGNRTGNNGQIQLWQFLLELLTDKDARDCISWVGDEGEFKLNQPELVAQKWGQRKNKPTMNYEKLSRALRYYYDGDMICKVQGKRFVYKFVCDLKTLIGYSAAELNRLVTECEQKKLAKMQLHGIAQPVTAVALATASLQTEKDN
# Outline: as §1
# ERG = biological target: T4, ERG (Homo sapiens, UniProt P11308 1-479)
# T4 sequence: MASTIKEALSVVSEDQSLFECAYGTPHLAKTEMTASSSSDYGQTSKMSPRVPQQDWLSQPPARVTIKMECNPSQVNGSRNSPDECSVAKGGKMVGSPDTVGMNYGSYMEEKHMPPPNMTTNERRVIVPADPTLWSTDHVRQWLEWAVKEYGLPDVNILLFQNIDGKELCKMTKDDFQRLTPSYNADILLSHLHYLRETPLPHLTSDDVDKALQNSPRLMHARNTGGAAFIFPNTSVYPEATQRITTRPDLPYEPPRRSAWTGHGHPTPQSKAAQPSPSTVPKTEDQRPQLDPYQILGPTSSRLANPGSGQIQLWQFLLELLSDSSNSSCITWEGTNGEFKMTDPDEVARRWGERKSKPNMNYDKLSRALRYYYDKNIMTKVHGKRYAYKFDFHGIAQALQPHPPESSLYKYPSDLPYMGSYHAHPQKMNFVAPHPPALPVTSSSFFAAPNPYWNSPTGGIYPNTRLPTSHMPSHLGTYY
# Outline: as §1
# ELF1 = ELF1 (Homo sapiens, UniProt P32519 1-619)
# Outline: as §1
# EHF = biological target: T5, EHF (Homo sapiens, UniProt Q9NZC4 1-300)
# T5 sequence: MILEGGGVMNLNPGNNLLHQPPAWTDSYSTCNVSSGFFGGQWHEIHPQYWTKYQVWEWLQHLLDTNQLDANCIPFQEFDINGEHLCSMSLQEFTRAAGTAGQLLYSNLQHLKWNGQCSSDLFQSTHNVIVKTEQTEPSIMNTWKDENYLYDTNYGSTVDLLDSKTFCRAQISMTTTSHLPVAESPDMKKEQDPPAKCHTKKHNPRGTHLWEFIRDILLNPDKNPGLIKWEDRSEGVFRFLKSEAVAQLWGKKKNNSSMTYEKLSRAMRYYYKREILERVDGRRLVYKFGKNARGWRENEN
# Outline: as §1
# SPI1 = SPI1 (Homo sapiens, UniProt P17947 1-270)
# Outline: as §1
# SPIB = SPIB (Homo sapiens, UniProt Q01892 1-262)
# Outline: as §1
# ELK3 = biological target: T6, ELK3 (Homo sapiens, UniProt P41970 1-407)
# T6 sequence: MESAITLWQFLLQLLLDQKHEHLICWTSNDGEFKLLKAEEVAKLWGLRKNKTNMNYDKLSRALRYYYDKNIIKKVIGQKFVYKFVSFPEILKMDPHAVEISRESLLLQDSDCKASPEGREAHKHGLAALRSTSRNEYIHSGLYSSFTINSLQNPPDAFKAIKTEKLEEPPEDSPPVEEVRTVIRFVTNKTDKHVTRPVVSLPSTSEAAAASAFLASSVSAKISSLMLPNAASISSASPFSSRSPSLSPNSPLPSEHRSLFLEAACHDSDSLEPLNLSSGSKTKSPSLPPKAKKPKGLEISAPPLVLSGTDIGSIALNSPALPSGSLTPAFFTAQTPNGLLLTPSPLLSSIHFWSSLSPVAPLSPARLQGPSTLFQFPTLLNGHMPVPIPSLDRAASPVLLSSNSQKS
# Outline: as §1
# Chain of SPIB (Q01892 whole entry): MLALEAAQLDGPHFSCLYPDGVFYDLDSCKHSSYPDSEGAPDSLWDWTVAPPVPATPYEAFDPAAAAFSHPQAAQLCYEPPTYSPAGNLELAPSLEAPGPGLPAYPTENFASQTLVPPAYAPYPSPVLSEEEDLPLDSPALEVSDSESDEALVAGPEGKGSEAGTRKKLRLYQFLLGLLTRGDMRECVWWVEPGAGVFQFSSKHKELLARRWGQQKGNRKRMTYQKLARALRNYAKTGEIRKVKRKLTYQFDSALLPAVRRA
# Chain of ELF1 (P32519 whole entry): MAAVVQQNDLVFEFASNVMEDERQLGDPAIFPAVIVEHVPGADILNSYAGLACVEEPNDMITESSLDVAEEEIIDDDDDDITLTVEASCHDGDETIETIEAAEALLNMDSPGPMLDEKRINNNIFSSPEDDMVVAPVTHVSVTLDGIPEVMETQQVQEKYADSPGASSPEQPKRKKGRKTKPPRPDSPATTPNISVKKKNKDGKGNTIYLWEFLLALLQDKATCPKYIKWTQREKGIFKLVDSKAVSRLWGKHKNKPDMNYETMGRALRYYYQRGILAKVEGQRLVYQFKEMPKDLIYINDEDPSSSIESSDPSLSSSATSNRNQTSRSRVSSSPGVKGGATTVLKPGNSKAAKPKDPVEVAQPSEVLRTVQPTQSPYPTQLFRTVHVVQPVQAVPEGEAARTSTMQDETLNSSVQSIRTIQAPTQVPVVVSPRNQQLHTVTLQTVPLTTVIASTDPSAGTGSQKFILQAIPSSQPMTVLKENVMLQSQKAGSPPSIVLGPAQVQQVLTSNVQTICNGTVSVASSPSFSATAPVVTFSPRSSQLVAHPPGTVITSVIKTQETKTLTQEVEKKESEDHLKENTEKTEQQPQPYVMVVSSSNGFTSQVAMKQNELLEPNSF
Sequence,binding signal (FLI1),binding signal (ELK1),binding signal (GABPA),binding signal (ERG),binding signal (ELF1),binding signal (EHF),binding signal (SPI1),binding signal (SPIB),binding signal (ELK3)
AAGAAA,"1.08 fold enrichment (6-mer frequency, TF over GST control)","1.14 fold enrichment (6-mer frequency, TF over GST control)","1.25 fold enrichment (6-mer frequency, TF over GST control)","1.2 fold enrichment (6-mer frequency, TF over GST control)","1.15 fold enrichment (6-mer frequency, TF over GST control)","1.18 fold enrichment (6-mer frequency, TF over GST control)","1.22 fold enrichment (6-mer frequency, TF over GST control)","1.1 fold enrichment (6-mer frequency, TF over GST control)","1.22 fold enrichment (6-mer frequency, TF over GST control)"
TAAGTT,"1.23 fold enrichment (6-mer frequency, TF over GST control)","1.39 fold enrichment (6-mer frequency, TF over GST control)","1.33 fold enrichment (6-mer frequency, TF over GST control)","1.25 fold enrichment (6-mer frequency, TF over GST control)","1.3 fold enrichment (6-mer frequency, TF over GST control)","1.38 fold enrichment (6-mer frequency, TF over GST control)","1.31 fold enrichment (6-mer frequency, TF over GST control)","1.35 fold enrichment (6-mer frequency, TF over GST control)","1.27 fold enrichment (6-mer frequency, TF over GST control)"
TAACAC,"1.26 fold enrichment (6-mer frequency, TF over GST control)","1.2 fold enrichment (6-mer frequency, TF over GST control)","1.24 fold enrichment (6-mer frequency, TF over GST control)","1.19 fold enrichment (6-mer frequency, TF over GST control)","1.23 fold enrichment (6-mer frequency, TF over GST control)","1.21 fold enrichment (6-mer frequency, TF over GST control)","1.18 fold enrichment (6-mer frequency, TF over GST control)","1.25 fold enrichment (6-mer frequency, TF over GST control)","1.15 fold enrichment (6-mer frequency, TF over GST control)"
AACGCT,"1.16 fold enrichment (6-mer frequency, TF over GST control)","1.22 fold enrichment (6-mer frequency, TF over GST control)","1.22 fold enrichment (6-mer frequency, TF over GST control)","1.19 fold enrichment (6-mer frequency, TF over GST control)","1.27 fold enrichment (6-mer frequency, TF over GST control)","1.23 fold enrichment (6-mer frequency, TF over GST control)","1.17 fold enrichment (6-mer frequency, TF over GST control)","1.21 fold enrichment (6-mer frequency, TF over GST control)","1.2 fold enrichment (6-mer frequency, TF over GST control)"
TTCTCA,"1.36 fold enrichment (6-mer frequency, TF over GST control)","1.31 fold enrichment (6-mer frequency, TF over GST control)","1.33 fold enrichment (6-mer frequency, TF over GST control)","1.26 fold enrichment (6-mer frequency, TF over GST control)","1.29 fold enrichment (6-mer frequency, TF over GST control)","1.19 fold enrichment (6-mer frequency, TF over GST control)","1.32 fold enrichment (6-mer frequency, TF over GST control)","1.31 fold enrichment (6-mer frequency, TF over GST control)","1.27 fold enrichment (6-mer frequency, TF over GST control)"
TACTTT,"1.32 fold enrichment (6-mer frequency, TF over GST control)","1.48 fold enrichment (6-mer frequency, TF over GST control)","1.41 fold enrichment (6-mer frequency, TF over GST control)","1.29 fold enrichment (6-mer frequency, TF over GST control)","1.34 fold enrichment (6-mer frequency, TF over GST control)","1.39 fold enrichment (6-mer frequency, TF over GST control)","1.25 fold enrichment (6-mer frequency, TF over GST control)","1.36 fold enrichment (6-mer frequency, TF over GST control)","1.11 fold enrichment (6-mer frequency, TF over GST control)"
ACATAA,"1.01 fold enrichment (6-mer frequency, TF over GST control)","1.09 fold enrichment (6-mer frequency, TF over GST control)","1.08 fold enrichment (6-mer frequency, TF over GST control)","1.17 fold enrichment (6-mer frequency, TF over GST control)","1.13 fold enrichment (6-mer frequency, TF over GST control)","1.1 fold enrichment (6-mer frequency, TF over GST control)","1.08 fold enrichment (6-mer frequency, TF over GST control)","1.1 fold enrichment (6-mer frequency, TF over GST control)","1.11 fold enrichment (6-mer frequency, TF over GST control)"
